This is a sample that favours compounds with a hit; in the whole collection about 3.1% have one here.
VDR inh = inhibitors of human vitamin D receptor. VDR-SRC2-3 peptide fluorescence polarization, 2 h. Potency, µM, for inactives: max response, negative = inhibition, usual class: inhibitors. 400,000 tested, 0.93% active; also: potency is read from the fitted curve at half-maximal effect; % is scaled to controls: 0 for no effect and ±100 for the full control effect
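Compounds are added to VDR with labelled SRC2-3 coactivator peptide and held 2 h at room temperature. Inhibition of the VDR–peptide interaction is then read as a change in fluorescence polarization.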
PLK1 PBD inh = PLK1 (human) polo-box domain binding inhibition | 360,000 tested, 2.8% active | Plk1 PBD binding of FITC phosphopeptide, fluorescence polarization | P53350 | AID 720504 | Potency, µM, for the others: max response, negative = inhibition, hits mostly inhibitors; also: potency is read from the fitted curve at half-maximal effect; series mostly up to about 57 µM; % is scaled to controls: 0 for no effect and ±100 for the full control effect; nearly all actives have a fitted effect of over 65% in size
Target sequence (P53350 whole entry, looked up, the tested form may be a part): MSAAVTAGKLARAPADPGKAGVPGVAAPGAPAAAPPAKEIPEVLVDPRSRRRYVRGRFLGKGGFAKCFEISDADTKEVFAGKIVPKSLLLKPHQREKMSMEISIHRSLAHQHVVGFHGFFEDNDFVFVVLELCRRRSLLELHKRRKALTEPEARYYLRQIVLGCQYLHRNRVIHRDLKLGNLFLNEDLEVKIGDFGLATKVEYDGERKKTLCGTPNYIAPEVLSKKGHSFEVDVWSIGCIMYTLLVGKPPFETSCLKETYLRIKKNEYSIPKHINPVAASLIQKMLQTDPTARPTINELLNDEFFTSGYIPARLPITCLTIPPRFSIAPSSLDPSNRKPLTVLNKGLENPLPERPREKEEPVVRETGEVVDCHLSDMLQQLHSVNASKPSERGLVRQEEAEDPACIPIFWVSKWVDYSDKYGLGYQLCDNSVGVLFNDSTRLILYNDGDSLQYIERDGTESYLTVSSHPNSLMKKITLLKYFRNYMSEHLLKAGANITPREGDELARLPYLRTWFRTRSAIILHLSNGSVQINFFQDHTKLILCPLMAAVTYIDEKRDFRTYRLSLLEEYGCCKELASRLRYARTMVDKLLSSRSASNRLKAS
TSHR antagonist = human thyrotropin receptor antagonism; AID 504810; 330,000 tested, 0.2% active; activity change, negative = inhibition, % at 11.5 µM; TSHR-expressing cells, TSH-stimulated cAMP HTRF, 2 h; hits give low values; P16473;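 active = activity change below a set negative limit, meaning inhibition stronger than a set level, cut at about -70% in these data; inconclusive = activity change between two set negative limits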; also: % is scaled to controls: 0 for no effect and ±100 for the full control effect
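TSHR-expressing cells, 200/well, pre-treated with compound, then stimulated with EC80 TSH (4nM final) for 2 hours at 37 deg C. cAMP measured by competitive HTRF: anti-cAMP cryptate antibody in lysis buffer plus cAMP-d2, read after 30 minutes at room temperature.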
PTAP TSG101 blk = blocks PTAP/TSG101 interaction to inhibit HIV-1 budding. Q99816. Fluorescence polarization, FITC-PTAP peptide / Tsg101 binding. Potency, µM (titrated, usually from 115 µM), for inactives: at the top dose activity change, negative = inhibition, usual class: inhibitors. 340,000 tested, under 10 active. AID 493005; active = well fitted inhibition curve with a large enough effect in the main read-out, with a control signal flat, not every such curve was filed as active; inconclusive = small, poorly fitted or top-dose-only effect, or effect the other way, or a change in a side signal; inactive = no such curve, though single readings can be large or run the other way; also: potency is read from the fitted curve at half-maximal effect; % of control where 0% means no effect
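Steps: Tsg101 binding domain dispensed (10 uM final), compounds pinned in DMSO, FITC-labeled PTAP-motif peptide added (50 nM final); after 20 min binding at room temperature, polarization measured.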
uPA surface inh = inhibitors of cell surface uPA generation | AID 540303 | Potency, µM (top dose mostly 38.3 µM), inactives show at the highest dose activity change, negative = inhibition, most hits filed as inhibitors | 330,000 tested, 0.31% active | cell surface uPA generation assay, qHTS; active = well fitted inhibition curve with a large enough effect; inconclusive = small, poorly fitted or top-dose-only effect; inactive = no such curve, though single readings can be large or run the other way; tested in mouse RAW 264.7 cells; also: potency is read from the fitted curve at half-maximal effect; % is scaled to controls: 0 for no effect and ±100 for the full control effect; nearly all actives have a fitted effect of over 55% in size
The depositor's hits bear a star; ? = inconclusive; . = not tested or not shown. Unless noted, calls follow the shape of the dose curve; as a rule, active = well fitted curve in the direction sought with a large enough effect; inconclusive = small, poorly fitted or top-dose-only effect, or another doubt; inactive = no such curve, though single readings can be large; an effect the other way counts as inactive or inconclusive.

SMILES | VDR inh | PLK1 PBD inh | TSHR antagonist | PTAP TSG101 blk | uPA surface inh
CC(C)c1ccc(N(CC(=O)NC2CCCC2)C(=O)CCC(=O)Nc2ccccn2)cc1 | -30% | 24µM* | -8 | -4% | 2%
CCn1c(=O)n(CC)c2cc(N3CCCCC3)c(NC(=O)Nc3ccccc3C(F)(F)F)cc21 | 1% | . | . | . | .
CCOc1ccc(OCC)c(NC(=O)CN2CCN(c3cccc(C)c3C)CC2)c1 | -3% | 4% | -8 | -4% | 9%
Cc1cc(NC(=O)CSc2nnc(C3COc4ccccc4O3)o2)no1 (centres undefined) | 2% | -26% | -10 | -7% | -6%
O=C(N/N=C\c1ccc(CN(Cc2ccc(Cl)cc2)S(=O)(=O)c2ccccc2)o1)C(=O)Nc1ccc(F)cc1 | -22% | 27µM* | 29 | 2% | 1%
CCOC(=O)CSc1nnc(C)c(=O)[nH]1 | 4% | -9% | 3 | 0% | 12%
COc1cccc(C(=O)Nc2ccc(-n3nncc3-c3ccc(Br)cc3)cc2)c1OC | 2% | . | . | . | .
CCOC(=O)C1=C(CC)Nc2ccccc2N=C1NC(=O)c1ccc(S(=O)(=O)N(C)C)cc1 | -13% | 2.7µM* | 0 | -1% | 10%
Cc1ccc(C(=O)NCCSc2c[nH]c3ccccc23)cc1C | -9% | . | . | . | .
O=C(COC(=O)c1c2ccccc2cc2ccccc12)NCC(F)(F)F | -12% | -4% | -3 | -2% | 3%
CCOC(=O)c1sc(NC(=O)c2nc(SC)ncc2Cl)c(C(=O)OCC)c1C | -3% | . | . | . | .
Cc1cc(CN2CCCC(C(=O)Nc3cccc(-n4cccn4)c3)C2)cc(C)c1O (centres undefined) | -28% | ? | 6 | -7% | -5%
N#CCCCN1C(=O)C(=C(C#N)C#N)c2ccccc21 | ? | 5.3µM* | -8 | -4% | -22%
Cc1noc(C)c1-c1nc(Nc2ccncc2)c2ccccc2n1 | -13% | . | . | . | .
CCc1cc2c(SCC#N)ncnc2s1 | 5% | 27µM* | -2 | -2% | -8%
Brc1ccc2[nH]c3c(N4CCc5ccccc5C4)ncnc3c2c1 | 16% | -6% | -77* | -15% | -11%
O=C(NC1CCCC1)C1c2ccccc2OCC(=O)N1Cc1ccco1 (centres undefined) | . | 2% | . | . | .
COc1ccc(N2C(S)=C(C#N)C(=O)NC2c2ccco2)cc1 (centres undefined) | 40µM* | ? | 7 | -7% | -8%
COC(=O)c1c(C(=O)OC)c(-c2ccc(Cl)cc2)n2c1CS(=O)(=O)C2 | ? | 4.2µM* | -13 | 2% | -6%
CN(C1CCCCC1)S(=O)(=O)c1ccc(C(=O)Nc2sc3c(c2C(N)=O)CC(C)(C)NC3(C)C)cc1 | -2% | 34µM* | -13 | -2% | -1%
Cc1ccc(N=Cc2nc(-c3ccco3)oc2O)cc1 | 21% | -2% | -8 | 0% | -18%
c1ccc2c(c1)ncn2Cc1nnc2sc(-c3ccc4c(c3)OCO4)nn12 | -9% | 19µM* | -4 | -1% | 1%
Cc1ccc(N2C(=O)SC(Cc3ccccc3)C2=O)cc1 (centres undefined) | ? | 7.5µM* | 9 | -1% | -1%
CC(=O)OC1CCC2(C)C(=CC=C3C2CCC2(C)C3CCC2C(C)/C=C/C(C)C(C)C)C1(C)C (centres undefined) | 1% | . | . | . | .
Cc1ccc2c(c1)c(=O)c(C(=O)c1ccc3c(c1)OCO3)cn2Cc1ccc(Cl)cc1 | -1% | . | . | . | .
SMILES | VDR inh | PLK1 PBD inh | TSHR antagonist | PTAP TSG101 blk | uPA surface inh
O=C(NCCN1CCCCC1)c1ccc(Cn2c(SCc3ccc(F)cc3)nc3cccnc32)cc1 | 22% | . | . | . | .
CCC(=O)N1c2ccccc2CC1C(=O)NCCc1ccc(SC)cc1 (centres undefined) | 18% | . | . | . | .
CCOC(=O)C1=C(C)N=c2s/c(=C/c3cccc([N+](=O)[O-])c3O)c(=O)n2C1c1ccccc1 (centres undefined) | ? | 19µM* | -14 | -7% | 3%
S=C(NNC(=S)Nc1ccccc1)Nc1ccccc1 | 71µM* | ? | -1 | -3% | -2%
CCCc1cc(=O)[nH]c(Nc2ccccc2O)n1 | 17% | . | . | . | .
O=Cc1ccccc1OCCOc1ccc([N+](=O)[O-])cc1 | ? | 27µM* | -1 | -4% | -43%
O=C(O)c1cccc(Nc2nc3ccccc3nc2NS(=O)(=O)c2ccccc2)c1 | ? | ? | -8 | -1% | 0%
CC1CC=C2C(C#N)=C(N)C(C#N)(C#N)C(c3cccs3)C2C1 (centres undefined) | ? | 27µM* | -41 | ? | -2%
Cc1ccc(NC(=O)c2cnccn2)cc1S(=O)(=O)N(C)C | -18% | -5% | 11 | -1% | 1%
CCOC(=O)c1sc(N/N=C/c2cccc(C)c2)nc1C | 3% | -9% | -5 | 0% | 8%
Cn1c(CNC(=O)C(Cc2ccccc2)NC(=O)c2cccc(F)c2)cc(=O)n(C)c1=O (centres undefined) | -10% | 27µM* | 42 | -5% | 5%
O=C(CNS(=O)(=O)c1ccc(C(=O)N2CCCCC2)cc1)N1CCCCC1 | -10% | 30µM* | 12 | -2% | -3%
CCOc1ccc2[nH]c(=O)c(CN(Cc3cccs3)C(CC)c3nnnn3C(C)(C)CC)cc2c1 (centres undefined) | -15% | 8.4µM* | -5 | 0% | 4%
O=C(/C=C/c1ccc2c(c1)OCO2)c1ccccn1 | 79µM* | -3% | 2 | 2% | -9%
COc1ccc(S(=O)(=O)Nc2cccc(-c3ccc4nncn4n3)c2)cc1F | 0% | -2% | -1 | -5% | 2.8µM*
O=c1[nH]c(C2CCCN(S(=O)(=O)Cc3ccccc3)C2)nc2c1nnn2Cc1cccc(Cl)c1 (centres undefined) | 0% | -7% | -2 | -7% | -6%
CCC1Nc2ncnc(N3CCOCC3)c2N(Cc2ccc(OC)cc2)C1=O (centres undefined) | 79µM* | 27µM* | -11 | -8% | 9%
N#CC(C#N)=C1C=CC=CN1/C(=C\c1ccco1)C(=O)c1ccc(-c2ccccc2)cc1 | ? | -11% | -44 | -1% | -12%
CCNc1cc(O)ccc1C | 79µM* | -16% | 8 | -10% | 11%
COc1cc(OC)cc(C(=O)Nc2ccc(-c3nc4cc(C(C)C)ccc4o3)cc2)c1 | 22% | . | . | . | .
Cc1cc(C)c2c(=O)n(CC(=O)NCCCN3CCN(c4ccccc4F)CC3)sc2n1 | 16µM* | 2.1µM* | -4 | -2% | ?
Cc1c(NC(=S)NC(NC(=O)CC(C)C)C(Cl)(Cl)Cl)c(=O)n(-c2ccccc2)n1C (centres undefined) | -4% | 1% | 13 | 0% | 4%
O=C(c1csnn1)N1CCC2(CC1)CN(c1cccc(-c3ccccc3)c1)C2 | -21% | . | . | . | .
Fc1ccc(COc2ccccc2C(=S)N2CCCC2)cc1 | 50µM* | 4.2µM* | -13 | 1% | -3%
CCN(CC)C(=O)CSc1nc(C)cc(C)c1C#N | -3% | ? | 2 | -5% | -2%
CC(=O)N1c2ccc(S(=O)(=O)NCCC(=O)NCc3ccc(F)cc3)cc2CC1C (centres undefined) | ? | 30µM* | 8 | -12% | 10%
CSc1ccc(CNC(=O)CCn2c(=O)c3cccn3c3ccc(F)cc32)cc1 | 13% | . | . | . | .
Cc1ccc(N=Nc2c(C)[nH]n(-c3ccccc3)c2=O)cc1Br | -7% | -3% | -6 | -7% | 6%
O=[N+]([O-])c1cccc(S(=O)(=O)Nc2ccc(S(=O)(=O)Nc3nccs3)cc2)c1 | -5% | -4% | . | . | 7%

Screening results as filed in PubChem BioAssay.
